Each structure is given as a SMILES string. Compounds without any hit were thinned out: in the full panel of roughly 83,000, 20% have a hit.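 Percent growth is the endpoint: 0 to 100 indicates growth inhibition (40 means 60% inhibition), 0 means no net growth, and negative values indicate cell death.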 Activity calls are given as the source filed them.

This assay has as its system NCI-H460 lung. Description: NCI-60 one-dose screen, 48 h (100 = growth as untreated, 0 = no growth, -100 = all killed). Conditions: 10 µM. How it is done:
Growth inhibition of the NCI-H460 human Non-Small Cell Lung tumor cell line is measured as a screen for anti-cancer activity. Cells are grown in 96 well plates and exposed to the test compound for 48 hours. Compounds are tested at a single concentration, which is 10^-5 M for most compounds. The reported endpoint is percent growth (GI% or GIPRCNT), where numbers from 0 - 100% represent growth inhibition, and numbers from -100% - 0 represent cell death. For example, a value of 40 represents 60% growth inhibition. A value of 0 means no net growth occurred over the course of the experiment. A value of -40 indicates 40% of cells at the beginning of the experiment died by the end of the experiment. A value of -100 means all cells are dead at the end of the experiment.
NCI-60 Human Tumor Cell Lines Screen was performed using the standard one-dose NCI protocol, which is described in more detail at https://dtp.cancer.gov/discovery_development/nci-60/default.htm.
Compounds with GIPRCNT values below 10 were considered active. Activity score was based on GIPRCNT using the following formula: […]
Score is 0 for GIPRCNT values of 100 or above, 50 for GIPRCNT values of 0, and 100 for GIPRCNT values of -100.
`O=C(c1ccc(O)cc1)C1[C@H](c2ccccc2Br)[C@@H](c2ccccc2)NC12C(=O)Nc1ccc(Cl)cc12` (stereo not given in full): the growth is 9.99% (active).
The value for `O=C1Nc2cc(Cl)ccc2/C1=C/c1cccc(OCc2ccc(Br)cc2F)c1` was 0.927% (active); that for `COc1ccc(-c2nc(Nc3ccccc3S(N)(=O)=O)c3ccccc3n2)cc1` was -24.9% (active).
The value for `Cc1ccc(-c2ccc(SCC(=O)Nc3ccc(S(N)(=O)=O)cc3Br)nn2)cc1` was 8.44% (active); that for `CC(=O)Nc1ccc(-c2cn(-c3cccc(C(=O)Nc4ccc(F)c(C(F)(F)F)c4)c3)nn2)cn1` was -47.1% (active); that for `COc1ccc(-c2cc(-c3cc(C(=O)c4ccc(Br)cc4)n4ccc(C)cc34)nc(N)c2C#N)cc1` was 84.7% (inactive).
In the case of `Cc1ccc(CSc2nc(-c3ccc(F)cc3)c(C#N)c(=O)[nH]2)cc1` it was 109% (inactive).
In the case of `COc1ccc([C@H]2C(C(=O)c3ccc(Cl)cc3)C3(N[C@@H]2c2ccccc2)C(=O)Nc2ccc(Cl)cc23)cc1` (stereo not given in full), the growth was -11.7% (active).
With `O=C(Cc1ccc2c(c1)CN(C1CCC(=O)NC1=O)C2=O)NCCc1ccccc1` (stereo not given), the growth was 110% (inactive).
In the case of `CC1(C)CC[C@]2(C(=O)O)CC[C@]3(C)C(=CC[C@@H]4[C@@]5(C)C/C(=C/c6ccncc6)[C@H](O)C(C)(C)[C@@H]5CC[C@]43C)[C@@H]2C1` it was 34% (inactive); in that of `O=C(Cn1nc(-c2ccccc2)ccc1=O)NNC(=S)NC1CCCCC1`, 136% (inactive).
The value for `C#Cc1ccc(S(=O)(=O)Nc2cccc(-c3csc(NC(C)=O)n3)c2)cc1` was 76.7% (inactive); that for `COc1ccc(/C=C/C(=O)c2ccc(N3CCN(C)CC3)cc2)c(C(F)(F)F)c1` was 11.2% (inactive).
In the case of `O=C1CCC(N2Cc3c(C#CCCCNC(=O)c4ccc(NC(=O)[C@@H]5NC6(CCCCC6)[C@@]6(C(=O)Nc7cc(Cl)ccc76)[C@H]5c5cccc(Cl)c5F)cc4)cccc3C2=O)C(=O)N1` (stereo not given in full) it was 33.1% (inactive).
Consider `COc1cnc2c(c1)C(=O)c1c-2n(CCCNC(C)C)c(=O)c2cc(OC)c(OC)cc12`, for which the growth was 16% (inactive).
The value for `COc1cc(/C=N/NC(=O)c2ccc3nc(-c4ccc(Cl)cc4)[nH]c3c2)cc(OC)c1OC` was -34.8% (active).
In the case of `c1ccc(C(=C(c2ccc(OCCN3CCCCC3)cc2)c2ccc(OCCN3CCCCC3)cc2)C2CCCC2)cc1`, the growth was -55.4% (active).
With `CC1(c2ccccc2)NC(=O)N(CC(=O)Nc2ccc(C(=O)/C=C/C=C/c3ccccc3)cc2)C1=O` (stereo not given), the growth was 73.2% (inactive).
In the case of `O=C(CSc1nnc(-c2c[nH]c3ccccc23)n1-c1ccccc1)c1ccc(Br)cc1` it was 34.5% (inactive); in that of `O=C(/C=C/Nc1ccccc1)c1ccc2c(c1)Nc1ccccc1S2`, 62.5% (inactive); in that of `C#CCNC(=O)[C@]12CCC(C)(C)C[C@H]1C1=CC[C@@H]3[C@@](C)(CCC#N)[C@H](C(=C)C)CC[C@@]3(C)[C@]1(C)CC2`, 66.9% (inactive).
For `COc1ccc(NC(=O)CSc2nnc(-c3ccc4nc(-c5ccc(Cl)cc5)[nH]c4c3)o2)cc1`, the growth is 10.7% (inactive).
The value for `COc1ccc(-c2cc(C(=O)N=Nc3c(O)[nH]c4ccc(Br)cc34)c3ccccc3n2)cc1` was 5.22% (active); that for `Cc1ccc(CNC(=O)Cc2ccc3c(c2)CN(C2CCC(=O)NC2=O)C3=O)cc1` (stereo not given) was 95% (inactive); that for `COc1ccsc1/C=N/NC(=O)c1[nH]c2ccc(Br)cc2c1-c1ccccc1` was 0.114% (active).
In the case of `CN(C)c1cccc2c(S(=O)(=O)Nc3cccc(-c4csc(NC(=O)CCCCCN5CCN(c6cc7c(cc6F)C(=O)N(C6CCC(=O)NC6=O)C7=O)CC5)n4)c3)cccc12` (stereo not given) it was 91.4% (inactive); in that of `Cn1cc(/C=N/Nc2cccc(Cl)n2)c2ccccc21`, 63.8% (inactive); in that of `CCN1CCN(c2ccc(NC(=O)Nc3ccc(-c4cc(C(=O)NC)c5ncccc5n4)cc3)cc2C(F)(F)F)CC1`, -100% (active).
In the case of `Nc1nc2c(F)c(F)c(F)c(F)c2s1` it was 107% (inactive).
Turning to `COc1ccc2[nH]c(O)c(N=NC(=O)COc3ccc(NC(=O)Nc4ccc(Cl)cc4)cc3)c2c1`, the growth was -48.6% (active).
In the case of `COc1cc2c(cc1OC)/C(=C\c1sc(Nc3ccc(O)cc3)nc1O)C(C(=O)O)=N2` it was 18.2% (inactive); in that of `[2H]C([2H])([2H])Oc1ccc2ncc(C#Cc3cncc(C(=O)Nc4ccc(CN5CCN(C)CC5)c(C(F)(F)F)c4)c3)n2n1`, 2.44% (active); in that of `O=S(=O)(Nc1ncccn1)c1ccc(-n2c(-c3ccc(Br)cc3)nc(-c3ccccc3)c2-c2ccccc2)cc1`, 31.7% (inactive).
`COc1cc(/C=C/C(=O)c2ccc(C(F)(F)F)cc2)ccc1Oc1nc(Nc2ccc(F)cc2)nc(N(C)C)n1`: the growth was 82.7% (inactive).
Regarding `CC1(c2ccccc2)NC(=O)N(CC(=O)Nc2ccc(C(=O)/C=C/c3ccc(Br)cc3)cc2)C1=O` (stereo not given), the growth was 59.5% (inactive).
In the case of `COc1cccc2nc(Nc3ccc(F)c(NC(=O)c4ccc(CN5CCN(C)CC5)c(C(F)(F)F)c4)c3)ccc12` it was -68.8% (active); in that of `O=C(NO)c1ccc(CN2CCN(c3nc(-c4ccccc4)c4ccccc4n3)CC2)cc1`, 6.1% (active); in that of `N#Cc1c(Cl)nc(SCc2ccc(F)cc2)nc1-c1ccc(F)cc1`, 103% (inactive).
In the case of `CCOC(=O)C(Cc1ccccc1)N1C(=O)/C(=C/N2N=C(c3ccc(OC)cc3)CC2c2ccc3ccccc3c2)SC1=S` (stereo not given) it was -3.96% (active).
As to `Cc1ccc(-c2nc3ccc(C(=O)N=Nc4c(O)[nH]c5ccc(Br)cc45)cc3[nH]2)cc1`, the growth is 47.8% (inactive).

The record behind these values is PubChem BioAssay (NCI).
